# Screening data as filed in PubChem BioAssay.
# This is a sample that favours compounds with a hit; in the whole collection about 5.7% have one here.
# PI4K2A block: inhibitors of human PI4K2A; Q9BTU6; activity change, negative = inhibition, % at 76.9 µM; purified PI4K2A, ADP-Glo luminescence, 1 h; active compounds read low; 420,000 tested, 0.13% active; in the data active means activity change below about -50%; inconclusive means mostly about -30% to -49%;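 further: -100% = wells without enzyme as full effect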
# Target sequence (Q9BTU6 whole entry, looked up): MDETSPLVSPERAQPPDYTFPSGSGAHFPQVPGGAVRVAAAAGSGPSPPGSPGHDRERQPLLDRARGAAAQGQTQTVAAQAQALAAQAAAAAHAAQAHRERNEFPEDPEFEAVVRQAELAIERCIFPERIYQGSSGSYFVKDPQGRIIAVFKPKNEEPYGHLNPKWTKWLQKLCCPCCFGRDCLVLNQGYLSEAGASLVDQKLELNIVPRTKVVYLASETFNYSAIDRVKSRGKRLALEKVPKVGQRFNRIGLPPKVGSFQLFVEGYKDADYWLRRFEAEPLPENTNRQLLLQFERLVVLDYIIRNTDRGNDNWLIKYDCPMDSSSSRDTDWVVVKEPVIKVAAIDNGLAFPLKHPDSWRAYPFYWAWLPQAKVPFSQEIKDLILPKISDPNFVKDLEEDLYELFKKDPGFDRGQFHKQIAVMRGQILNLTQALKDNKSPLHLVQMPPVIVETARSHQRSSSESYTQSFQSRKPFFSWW
#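 PI4K2A activity was measured by ADP-Glo luminescence: enzyme (4 ug/mL stock) and phosphatidylinositol (1.2 mM stock) in Tris pH 7.5/MgCl2/EGTA/Triton X-100 buffer were reacted with ATP (300 microM stock) for one hour at ambient temperature.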
# KB-V1 cytotox: KB-V1 MDR subline cytotoxicity; KB-V1 MDR cells viability, CellTiter-Glo, 72 h; Potency, µM (top dose mostly 46.1 µM), actives largely listed as cytotoxic; 400,000 tested, 3.4% active; further: potency means the concentration at half of the fitted maximal effect; nearly all actives have a fitted effect of over 60% in size
#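 KB-V1 cells (P-gp-expressing MDR subline of KB-3-1) in phenol-red-free DMEM with 10% FBS were exposed to library compounds over a concentration series for 72 h at 37 degrees C. Viability read by CellTiter-Glo luminescence; concentration-effect curves fitted after normalization.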
# Nrf2 block: blocks Nrf2 signaling; A549 ARE-Fluc reporter, luciferase luminescence, 18-24 h; Potency, µM (top dose mostly 46 µM), for the others: top-dose activity change, negative = inhibition, usual class: inhibitors; 360,000 tested, 2.1% active; AID 504444; further: potency means the concentration at half of the fitted maximal effect; nearly all actives have a fitted effect of over 60% in size
#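 Nrf2 activity is the BugLite luminescence, read 15 min after reagent at room temperature, following CellTiter-Fluor cytotoxicity readout (30 min, 37C). Compound titrations were applied for 18-24 h to 5000 A549 ARE_Fluc cells/well in 5% FBS OPTI-MEM.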
# Giardia kill: kills Giardia lamblia; Giardia lamblia trophozoite viability; activity change, % at 7.66 µM, hits read low; 340,000 tested, 0.15% active; AID 540267; in the data active means activity change below about -80%; inconclusive means between about -30% and that limit;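 further: parasites exposed to compound for two days anaerobically before the ATP read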
#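 Luminescent ATP signal served as the viability read-out, measured 15-30 min after adding ATP detection reagent to trophozoites that had been incubated with compounds for 48 hrs at 37 deg C anaerobically at 100 cells/well.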
# A549 viability: kills or reduces viability of A549 cells in Nrf2 counter-screen; A549 ARE-Fluc cells, CellTiter-Fluor viability, 18-24 h; Potency, µM (series often up to 46 µM), inactives show at the highest dose activity change, negative = cytotoxicity, most hits filed as inhibitors; 390,000 tested, 0.16% active; AID 504648; further: potency means the concentration at half of the fitted maximal effect
#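 A549 ARE_Fluc cells in 5% FBS OPTI-MEM were exposed to compounds in concentration-response for 18-24 h at 37 deg C. Viability was read by CellTiter-Fluor fluorescence (Ex 405/Em 525) after 30 min, before the luciferase read.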
# KB-3-1 cytotox: KB-3-1 parental cell cytotoxicity; KB-3-1 viability, CellTiter-Glo ATP luminescence, 72 h; Potency, µM (series often up to 46.1 µM), actives largely listed as cytotoxic; 400,000 tested, 1.4% active; further: potency means the concentration at half of the fitted maximal effect; nearly all actives have a fitted effect of over 60% in size
#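 Multi-concentration cytotoxicity screen in KB-3-1 cells grown in DMEM lacking phenol red with 10% FBS. After 72 h at 37 °C with compound, ATP-dependent luminescence was recorded.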
# The depositor's hits bear a star; i = inactive; ? = inconclusive; . = not tested or not shown. Unless noted, the call rests on the fitted dose curve; in most records, active means well fitted curve in the direction sought with a large enough effect; inconclusive means small, poorly fitted or top-dose-only effect, or another doubt; inactive means no such curve, though single readings can be large; an effect the other way counts as inactive or inconclusive. Unless noted, on the % scale 0 is the no-effect control and ±100 the full control effect.
SMILES,PI4K2A block,KB-V1 cytotox,Nrf2 block,Giardia kill,A549 viability,KB-3-1 cytotox
CCOC(=O)CC1(CCc2ccccc2)Oc2ccccc2O1,-2,i,.,.,.,i
O=S(=O)(Cc1ccccc1)N1CCCC(c2nc(-c3ccc(F)cc3)no2)C1 (stereo not given),-6,i,5%,8,8%,i
CCOC(=S)SCC(=O)Nc1nc(-c2ccccc2)cs1,44,?,10%,14,-2%,6.5µM*
CN(C)C(=O)CSc1ccc(S(=O)(=O)N2CCCC2)cn1,3,i,1%,-7,1%,i
CC(=O)N(c1ccc(Cl)cc1)C1SC(=O)N(c2ccccc2)C1=O (stereo not given),.,.,0%,-8,-1%,.
OCCN=c1cc(-c2ccccc2)oc2ccc(Cl)cc12,1,16µM*,-29%,7,-10%,?
CCOc1ccc(-n2c(C)c(C(=O)OC)c3cc(O)ccc32)cc1,1,i,19%,-23,0%,i
O=c1c2ccccc2nc(COc2ccccc2)n1/N=C/c1cc([N+](=O)[O-])ccc1O,-6,7.3µM*,-22%,-1,-9%,?
CC(=O)OC(C)OC(=O)C(C)c1ccc(-c2ccccc2)c(F)c1 (stereo not given),-3,.,.,.,.,.
CC(C)=CCC/C(C)=C/CNC(=O)C[C@H]1C[C@H](C(=O)N2CCOCC2)[C@@]2(C)c3[nH]c4cc(CCC(=O)N(C)C)ccc4c3CCN2C1=O,-3,i,15µM*,-1,-16%,i
O=S(=O)(c1ccc2ncsc2c1)N1CCN(c2nc(-c3cccs3)nc3ccccc23)CC1,.,.,?,-22,-3%,.
O=S(=O)(c1ccccc1)N1CCN(C(=S)NC2CCCC2)CC1,2,i,6%,5,?,i
Cc1ccc(NC(=O)[C@H](Cc2c[nH]c3ccccc23)NC(=O)[C@@H]2Cc3ccccc3CN2)c(C)c1,0,?,?,17,?,1.8µM*
Cc1ccc(C(=O)NCC(=O)OCC(=O)c2ccc3ccccc3c2)cc1,.,i,5%,-21,21%,i
Cc1ccc(S(=O)(=O)c2c(CO)c(-c3ccccc3)nn2C)cc1,-2,15µM*,?,-7,-6%,?
CC(C)(C)C1CCc2c(sc(NC(=O)c3cc4ccccc4c(=O)o3)c2C(N)=O)C1 (stereo not given),-3,i,22%,.,-6%,i
C/C(=N\NC(=O)C1COc2ccccc2O1)c1ccc(C)o1 (stereo not given),12,i,-24%,1,-9%,i
CCOc1ccc2nc(N/C(N)=N/C(=S)Nc3cccc(OC)c3)nc(C)c2c1,7,i,?,4,-10%,i
COc1ccccc1C(=O)Nc1ccc(Oc2nnc(-c3ccc(C)cc3)c3ccccc23)cc1,6,i,?,-9,0%,i
CNc1nc2ccccc2n1/N=C/c1cccc(OC)c1OC,-5,8.2µM*,-28%,-4,3%,i
Cc1cc(NC(=O)c2cc(-c3ccncc3)nc3c(C)cccc23)no1,-15,3.7µM*,2%,1,0%,3.3µM*
COc1ccc(NC(=O)CSc2nnc(-c3ccncc3)n2-c2ccccc2)cc1,2,i,.,.,-5%,i
CC(=O)N1CCCc2cc(S(=O)(=O)N3CCC(C)CC3)ccc21,-3,21µM*,0%,2,2%,i
Cc1cc(C)c(NC(=O)CNC(=O)CN(C)Cc2ccc(Br)s2)c(C)c1,7,16µM*,17%,-19,14%,i
COc1cccc(/C=C2\CCc3ccccc3C2=O)c1,-69*,i,8%,?,-1%,i
SMILES,PI4K2A block,KB-V1 cytotox,Nrf2 block,Giardia kill,A549 viability,KB-3-1 cytotox
C=C(C(=O)c1ccccc1)C(CC(=O)c1ccccc1)c1ccccc1 (stereo not given),9,?,23µM*,-4,?,?
O=C(NCC1CCCO1)c1cccc(S(=O)(=O)N2CCCCC2)c1 (stereo not given),5,i,4%,-6,2%,i
O=C(c1ccc(Cn2c(=O)[nH]c3ccccc3c2=O)cc1)N1CCN(c2ccccc2)CC1,5,21µM*,-22%,7,7%,?
CCOc1ccc(CN(C)C(=O)CNC(=O)c2ccccc2)cc1,-3,i,-26%,20,1%,i
Cn1nnnc1Sc1ncnc2scc(-c3cccc(Br)c3)c12,0,18µM*,23µM*,?,-26%,7.3µM*
COC(=O)C1CN(Cc2ccccc2)CCS(=O)(=O)N1Cc1cccc(Cl)c1 (stereo not given),-3,.,.,.,.,.
O=C(Nc1ccccc1C(=O)NC1CC1)c1ccc([N+](=O)[O-])o1,-1,?,-10%,?,-9%,i
Cc1csc2c(N3CCN(S(=O)(=O)c4ccc(Cl)cc4)CC3)ncnc12,1,i,?,-2,5%,?
O=C1CCC(C(=O)OCC(=O)c2ccccc2)N1 (stereo not given),-7,i,4%,-9,1%,i
COC(=O)[C@@]12C[C@@H](CC(=O)NCc3cccc(C(F)(F)F)c3)C(=O)N(Cc3ccc4c(c3)OCO4)C1=CCC(C)(C)C2,0,21µM*,.,.,.,?
O=c1ccc2cc3c(-c4ccccc4)coc3cc2o1,2,6.5µM*,-5%,10,0%,18µM*
Cn1c(=O)n(C)c2cc([N+](=O)[O-])c(N3CCN(C(=O)c4ccccc4Br)CC3)cc21,1,i,18µM*,-2,?,i
CCCC(=O)N1CCN(c2ccc(NC(=S)NC(=O)c3cccc(C)c3)cc2)CC1,0,?,15µM*,27,-29%,?
O=C(Nc1ccccc1C(=O)NCc1ccc(Cl)cc1)c1ccco1,-1,8.2µM*,-17%,20,2%,i
COCCCNc1c2c3c(cccc3[nH]c1=O)C(=O)c1ccccc1-2,17,2.1µM*,?,-16,14%,5.8µM*
Cc1cc(N/N=C/c2ccccc2O)c2ccccc2n1,3,?,18µM*,-24,-22%,13µM*
C[n+]1c(-c2ccccc2)cc2c(=Cc3ccc([N+](=O)[O-])cc3)c3ccccc3n21,?,?,?,-5,?,?
CCOC(=O)N1CCN(C(=O)/C(=C/c2ccc(Br)cc2)NC(=O)c2ccc(OC)cc2)CC1,0,18µM*,5%,-7,-7%,i
COc1cc(OC)c(OC)cc1/C=C/c1ccnc2ccccc12,0,?,-12%,11,-17%,?
CCOC(=O)[C@@]12CN(C(=O)OC(C)(C)C)CC=C1N(Cc1ccc(OC)cc1)C(=O)[C@H]2CC(=O)NCC12CC3CC(CC(C3)C1)C2,-1,.,.,.,.,.
Clc1ccccc1CN1CCc2nc(N3CCN(c4ncccn4)CC3)ncc2C1,-1,18µM*,.,.,-5%,?
